Measured values: ChEMBL document CHEMBL1961873, “Compounds: GSK PKIS; Assays: Nanosyn kinase panel” (2012)

biological target: T1, Dual specificity protein kinase TTK (Homo sapiens) (UniProt P33981); conditions: at 0.1 µM
T1 sequence (whole entry): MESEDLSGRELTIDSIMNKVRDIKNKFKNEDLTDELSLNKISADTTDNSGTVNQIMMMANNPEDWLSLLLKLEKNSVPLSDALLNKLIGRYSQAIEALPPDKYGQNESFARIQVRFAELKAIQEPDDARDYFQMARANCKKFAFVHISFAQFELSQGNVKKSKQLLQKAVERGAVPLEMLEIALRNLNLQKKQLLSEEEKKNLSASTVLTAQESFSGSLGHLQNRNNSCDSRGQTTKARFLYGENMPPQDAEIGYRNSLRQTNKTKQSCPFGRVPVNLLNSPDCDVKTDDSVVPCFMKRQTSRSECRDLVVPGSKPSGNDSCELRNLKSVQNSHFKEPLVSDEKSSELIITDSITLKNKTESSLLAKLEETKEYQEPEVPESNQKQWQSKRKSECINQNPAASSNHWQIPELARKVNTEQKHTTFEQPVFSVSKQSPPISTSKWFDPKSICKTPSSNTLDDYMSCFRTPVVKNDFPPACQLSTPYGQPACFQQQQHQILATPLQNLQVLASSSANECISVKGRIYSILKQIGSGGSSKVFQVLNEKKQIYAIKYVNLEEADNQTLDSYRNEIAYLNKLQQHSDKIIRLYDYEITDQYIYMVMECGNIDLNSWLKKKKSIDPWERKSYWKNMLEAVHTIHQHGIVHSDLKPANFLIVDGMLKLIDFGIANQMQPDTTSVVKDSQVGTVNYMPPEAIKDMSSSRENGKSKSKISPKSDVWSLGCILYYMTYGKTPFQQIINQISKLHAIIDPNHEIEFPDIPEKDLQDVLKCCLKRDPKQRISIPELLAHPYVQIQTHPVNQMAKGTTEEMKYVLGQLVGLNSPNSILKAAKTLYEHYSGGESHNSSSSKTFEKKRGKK

Structure (SMILES) | inhibition
Cc1cc(Cl)cc2c1NC(=O)C2=NNc1ccc(S(N)(=O)=O)cc1 | 4.88%
Cc1ccc(C(=O)NC2CC2)cc1-c1ccc2[nH]ncc2c1 | -7.32%
O=C(Nc1ccc(Oc2ccc3[nH]c(NC(=O)c4ccco4)nc3c2)cc1)Nc1cc(C(F)(F)F)ccc1F | -0.11%
NS(=O)(=O)c1ccc(-c2cc3ccncc3cc2OCc2ccccc2)cc1 | 9.2%
Cc1cc(O)cc(C)c1/C=C/c1cncc(C(=O)N(C)C)c1 | 1.2%
CN(c1ccc(NC(=O)Nc2ccc(OC(F)(F)F)cc2)cc1)c1ccnc(Nc2cccc(S(N)(=O)=O)c2)n1 | 4.18%
Cc1ccc(O)cc1Nc1ccnc2ccc(S(C)(=O)=O)cc12 | 8.17%
Cc1cc(-c2ccccn2)cc(C)c1/C=C/c1cncc(-c2nn[nH]n2)c1 | 11.3%
O=C1Nc2ccccc2/C1=C/Nc1ccc2[nH]c(=O)[nH]c2c1 | 15.4%
ON=C1CCc2cc(-c3nc(C4CCNCC4)[nH]c3-c3ccncc3)ccc21 | 3.99%
C[C@@H](Oc1cc(-n2cnc3ccc(OCC4CCN(C)CC4)cc32)sc1C(N)=O)c1ccccc1C(F)(F)F | 1.25%
Cc1nc(-c2ccccc2)n2nc(NCCCN3CCOCC3)ncc12 | 6.18%
[O-][S+]1CCN(Cc2ccc(-c3ccc4ncnc(Nc5ccc(OCc6ccccc6)c(Cl)c5)c4c3)o2)CC1 | 8.87%
Oc1cccc(-c2nc(-c3ccccc3)[nH]c2-c2ccncc2)c1 | 3.33%
Nc1nccc(-c2c(-c3ccc(F)cc3)ncn2CCCN2CCOCC2)n1 | 10.5%
Cc1ccc(Nc2ccnc(Nc3cccc(C(N)=O)c3)n2)cc1O | 5.91%

tested on: T2, Receptor-type tyrosine-protein kinase FLT3 (Homo sapiens), P36888 [D835Y]; conditions: at 1 µM
T2 sequence (whole entry): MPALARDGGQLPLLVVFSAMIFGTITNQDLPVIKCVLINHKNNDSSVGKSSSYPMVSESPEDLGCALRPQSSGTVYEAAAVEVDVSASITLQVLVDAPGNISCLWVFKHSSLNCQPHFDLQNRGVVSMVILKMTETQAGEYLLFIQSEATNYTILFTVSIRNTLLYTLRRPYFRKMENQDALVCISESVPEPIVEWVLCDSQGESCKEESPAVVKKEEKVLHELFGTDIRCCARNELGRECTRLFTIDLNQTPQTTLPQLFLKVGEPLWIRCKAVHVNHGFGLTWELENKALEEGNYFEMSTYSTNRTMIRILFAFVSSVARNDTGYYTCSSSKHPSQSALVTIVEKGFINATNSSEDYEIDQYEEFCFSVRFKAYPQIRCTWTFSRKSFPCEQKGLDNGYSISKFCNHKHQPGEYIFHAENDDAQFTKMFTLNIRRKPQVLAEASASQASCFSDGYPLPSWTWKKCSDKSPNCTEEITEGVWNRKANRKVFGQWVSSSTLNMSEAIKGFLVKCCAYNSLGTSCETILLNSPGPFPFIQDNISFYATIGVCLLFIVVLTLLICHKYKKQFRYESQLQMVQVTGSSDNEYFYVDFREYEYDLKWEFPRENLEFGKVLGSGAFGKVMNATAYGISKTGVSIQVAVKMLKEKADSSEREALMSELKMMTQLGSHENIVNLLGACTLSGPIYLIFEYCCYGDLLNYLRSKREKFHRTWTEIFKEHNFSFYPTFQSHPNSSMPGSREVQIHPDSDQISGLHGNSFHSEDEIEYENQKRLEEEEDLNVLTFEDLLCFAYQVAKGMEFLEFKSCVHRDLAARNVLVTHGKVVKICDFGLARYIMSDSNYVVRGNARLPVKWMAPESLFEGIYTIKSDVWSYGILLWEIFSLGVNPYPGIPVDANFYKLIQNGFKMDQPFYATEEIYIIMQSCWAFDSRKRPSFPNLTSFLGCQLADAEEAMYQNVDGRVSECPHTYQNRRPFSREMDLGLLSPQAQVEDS

Structure (SMILES) | inhibition
CCn1c(-c2nonc2N)nc2c(C#CC(C)(C)O)nc(OCCNC)cc21 | -0.49%
COC(=O)Nc1nc2cc(Oc3ccc(NC(=O)Nc4cccc(Br)c4)cc3)ccc2[nH]1 | 5.43%
Nc1nccc(-c2c(-c3ccc(F)cc3)nn3cc(C(F)(F)F)ccc23)n1 | -4.89%
CN(C)CCCn1c(-c2nonc2N)nc2cnccc21 | -1.23%
COc1cc(Nc2nccc(-c3cnn4ncccc34)n2)cc(OC)c1 | 77.3%
C[C@@H](Oc1cc(-n2cnc3ccc(OC[C@@H](O)CO)cc32)sc1C(N)=O)c1ccccc1Cl | 8.15%
N#Cc1cccc(Nc2nccc(-c3cnn4ncccc34)n2)c1 | 53.4%
COc1cc(/C=N/Nc2ncnc3c2cnn3C(C)C)ccc1O | 23.1%
Nc1ccc(C#Cc2cncnc2Nc2ccc(OCc3cccc(F)c3)c(Cl)c2)cc1 | -6.67%
Cc1ccc2c(c1)/C(=N/Nc1ccc(S(N)(=O)=O)cc1)C(=O)N2 | 10.8%
NC(=O)c1cccc(Nc2nccc(Nc3cccc(F)c3)n2)c1 | 21.2%
NS(=O)(=O)c1ccc(NC=C2C(=O)Nc3ccc4ncsc4c32)cc1 | 87.5%
Cc1ccc2c(-c3ccnc(Nc4cccc(C(F)(F)F)c4)n3)c(-c3ccccc3)nn2n1 | 1.38%
NS(=O)(=O)c1ccc(N/N=C2\C(=O)Nc3ccc(Cl)cc32)cc1 | 16.4%
COC(=O)c1cncc(/C=C/c2c(C)cc(O)cc2C)c1 | 1.33%
COc1cccc(-n2ncc3c(N/N=C/c4ccc(S(C)(=O)=O)cc4)ncnc32)c1 | 61.9%
CN(C)C(=O)O[C@H]1CN[C@H](C#Cc2cc3ncnc(Nc4ccc(OCc5cccc(F)c5)c(Cl)c4)c3s2)C1 | 4.09%

Structure (SMILES) | inhibition
Cc1cc(Cl)cc2c1NC(=O)C2=NNc1ccc(S(N)(=O)=O)cc1 | -4.47%
Cc1ccc(C(=O)NC2CC2)cc1-c1ccc2[nH]ncc2c1 | 3.33%
O=C(Nc1ccc(Oc2ccc3[nH]c(NC(=O)c4ccco4)nc3c2)cc1)Nc1cc(C(F)(F)F)ccc1F | 30.6%
NS(=O)(=O)c1ccc(-c2cc3ccncc3cc2OCc2ccccc2)cc1 | 1.86%
Cc1cc(O)cc(C)c1/C=C/c1cncc(C(=O)N(C)C)c1 | 5.04%
CN(c1ccc(NC(=O)Nc2ccc(OC(F)(F)F)cc2)cc1)c1ccnc(Nc2cccc(S(N)(=O)=O)c2)n1 | 43.2%
Cc1ccc(O)cc1Nc1ccnc2ccc(S(C)(=O)=O)cc12 | -0.22%
Cc1cc(-c2ccccn2)cc(C)c1/C=C/c1cncc(-c2nn[nH]n2)c1 | 12%
O=C1Nc2ccccc2/C1=C/Nc1ccc2[nH]c(=O)[nH]c2c1 | 65.9%
ON=C1CCc2cc(-c3nc(C4CCNCC4)[nH]c3-c3ccncc3)ccc21 | 2.96%
C[C@@H](Oc1cc(-n2cnc3ccc(OCC4CCN(C)CC4)cc32)sc1C(N)=O)c1ccccc1C(F)(F)F | 20.9%
Cc1nc(-c2ccccc2)n2nc(NCCCN3CCOCC3)ncc12 | 1.89%
[O-][S+]1CCN(Cc2ccc(-c3ccc4ncnc(Nc5ccc(OCc6ccccc6)c(Cl)c5)c4c3)o2)CC1 | -1.91%
Oc1cccc(-c2nc(-c3ccccc3)[nH]c2-c2ccncc2)c1 | 22.4%
Nc1nccc(-c2c(-c3ccc(F)cc3)ncn2CCCN2CCOCC2)n1 | -6.25%
Cc1ccc(Nc2ccnc(Nc3cccc(C(N)=O)c3)n2)cc1O | 86.1%
